Assay results as given in PubChem BioAssay (Tox21).
Where “and” joins values, the source holds several entries; their conditions need not be identical. Equal entries are not always repeated. Records with an inconclusive call do not appear. Entries that show only a call come without a potency. Where a structure was tested more than once in an assay, its records may differ in their call. Calls of active or inactive are those of the source. Unless noted, calls come from the whole dose curve; as a rule, active = well fitted curve in the direction sought with a large enough effect in the repeat runs; inconclusive = weak or mixed curves; inactive = no such curve, though single readings can be large; an effect the other way counts as inactive or inconclusive.

What was measured:
[1] = qHTS assay to identify small molecule agonists of the RXR signaling pathway - cell viability counter screen (AID 1159529); note: nearly all actives have a fitted effect of over 50% in size; note: potency is the fitted concentration of half-maximal effect
In short: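 HEK 293T RXRa-bla cells, 2% CS-FBS; 5 h settle; cpd 16 h 37 C, 5% CO2; CellTiter-Glo 30 min RT, luminescence. Tetraoctyl ammonium bromide as positive control.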

[2] = qHTS assay to identify small molecule antagonists of the retinoid acid receptor (RAR) signaling pathway - cell viability counter screen (AID 1159551); note: nearly all actives have a fitted effect of over 35% in size
In short: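 Viability of C3RL4 cells is quantified from ATP by luminescence after 6 h treatment at 37 C with compounds and 1 uM retinol.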

[3] = qHTS assay to identify small molecule antagonists of the retinoic acid receptor (RAR) signaling pathway (AID 1159552; note: nearly all actives have a fitted effect of over 50% in size; note: potency is the fitted concentration of half-maximal effect)
In short: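 Cells of the C3RL4 line were seeded, incubated overnight, then dosed with compounds in DMSO followed immediately by retinol (1 uM final). Six hours later luciferase detection reagent went in; signal was measured after 30 min at RT.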

[4] = qHTS assay to identify small molecule agonists of the retinoic acid receptor (RAR) signaling pathway (AID 1159553); conditions: C3RL4 RARE luciferase reporter, agonist, 6 h; activation: at 73.3 µM (top of the series) unless noted; note: potency is the fitted concentration of half-maximal effect
In short: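 Compounds dissolved in DMSO were pinned onto C3RL4 cells seeded the previous day, and plates were held 6 hr at 37 C. RARE-driven luciferase output was then read by luminescence.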

[5] = qHTS assay to identify small molecule antagonists of the estrogen related receptor (ERR) signaling pathway from Tox21 library - cell viability counter screen (AID 1224834); note: nearly all actives have a fitted effect of over 30% in size; note: potency is the fitted concentration of half-maximal effect
In short: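 In this quantitative HTS format, ERR cells receive compounds in DMSO and are incubated for 17.5 h at 37 C. Live-cell protease activity is then detected with CellTiter-Fluor.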

[6] = qHTS assay to identify small molecule agonists of the constitutive androstane receptor (CAR) signaling pathway - cell viability counter screen (AID 1224836); note: nearly all actives have a fitted effect of over 45% in size
In short: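 HepG2-CYP2B6-hCAR, 2500 cells/well, 4 h pre-incubation; cpd 15 conc + PK11195 0.75 uM final; 23 h, 37 C/5% CO2; CellTiter-Fluor, fluorescence.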

[7] = molecular target: Nuclear receptor subfamily 1 group I member 3 (Homo sapiens) (UniProt Q14994); test: qHTS assay to identify small molecule antagonists of the constitutive androstane receptor (CAR) signaling pathway (AID 1224838); note: nearly all actives have a fitted effect of over 40% in size; note: potency is the fitted concentration of half-maximal effect
In short: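 CITCO-stimulated (50 nM final) HepG2 cells stably transfected with hCAR and CYP2B6-2.2kb luciferase were exposed to compounds at 15 concentrations for 24 h at 37 C/5% CO2. A luciferase reagent was added and luminescence recorded after 30 min.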

[8] = qHTS assay to identify small molecule antagonists of the estrogen related receptor signaling pathway with the pleiotropic PPARgamma coactivator (PGC) from Tox21 10K library - cell viability counter screen (AID 1224840; active = well fitted cell-killing curve with a large enough effect in the repeat runs, not every such curve was filed as active; note: nearly all actives have a fitted effect of over 40% in size)
In short: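 Viability counter screen, PGC/ERR cells: 17.5 h compound exposure at 37 C, CellTiter-Fluor fluorescence endpoint.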

[9] = qHTS assay to identify small molecule antagonists of the estrogen related receptor signaling pathway with the pleiotropic PPARgamma coactivator (PGC) from Tox21 10K library (AID 1224841; call rule not given here; note: actives are mostly falling curves and most rising ones were filed inactive; nearly all actives have a fitted effect of over 50% in size; note: potency is the fitted concentration of half-maximal effect)
In short: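 In the PGC/ERR line, DMSO solutions of test chemicals are pin-delivered to 2,000 cells/well six hours after dispensing. Following eighteen hours' incubation, One-Glo reagent is added and luminescence recorded.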

[10] = qHTS assay to identify small molecule agonists of the estrogen related receptor signaling pathway with the pleiotropic PPARgamma coactivator (PGC) from Tox21 10K library (AID 1224842); note: nearly all actives have a fitted effect of over 15% in size
In short: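 PGC/ERR reporter cell line, 2,000 cells per well, incubated 6 h at 37 C before 23 nL compound in DMSO was added. After 18 h at 37 C, One-Glo luminescence read following 30 min at room temperature.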

[11] = molecular target: Thyrotropin receptor (Homo sapiens) (UniProt P16473); test: qHTS assay to identify small molecule agonists of the thyroid stimulating hormone receptor (TSHR) signaling pathway (AID 1224843; calls by dose curve; note: nearly all actives have a fitted effect of over 45% in size)
In short: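 HEK293/TSHR, 800 cells/well; cpd 30 min RT; add cAMP-d2 + anti-cAMP-cryptate, 1 h RT; fluorescence read on plate reader. 15-pt titration, n=3.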

[12] = qHTS assay to identify small molecule antagonists of the estrogen related receptor (ERR) signaling pathway - cell viability counter screen (AID 1224818)
In short: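 Cytotoxicity check run alongside the ERR antagonist screen: cells exposed to test compounds 17.5 h at 37 C, viability taken as CellTiter-Fluor fluorescence intensity.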

[13] = qHTS assay to identify small molecule antagonists of the estrogen related receptor signaling pathway with the pleiotropic PPARgamma coactivator (PGC) cell viability counter screen (AID 1224822; note: potency is the fitted concentration of half-maximal effect)
In short: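 Viable cell signal (CellTiter-Fluor, 30 min, 37 C/5% CO2) was measured in PGC/ERR cells after a 17.5 h compound incubation.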

[14] = molecular target: Luciferin 4-monooxygenase (Photinus pyralis) (UniProt P08659); test: qHTS assay to identify small molecule inhibitors of firefly luciferase (AID 1224835); note: nearly all actives have a fitted effect of over 25% in size; note: potency is the fitted concentration of half-maximal effect
In short: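 Biochemical qHTS: compounds run as interplate titrations against purified firefly enzyme, with D-luciferin and ATP each at its KM concentration. Light output recorded by CCD imaging.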

[15] = qHTS assay to identify small molecule antagonists of the constitutive androstane receptor (CAR) signaling pathway - cell viability counter screen (AID 1224837); note: nearly all actives have a fitted effect of over 45% in size; note: potency is the fitted concentration of half-maximal effect
In short: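 In quantitative HTS format, compounds at 15 concentrations were applied to HepG2 cells double-transfected with hCAR and CYP2B6-2.2kb under 50 nM CITCO stimulation; live-cell protease activity was read after 23 hr via CellTiter-Fluor.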

[16] = molecular target: Nuclear receptor subfamily 1 group I member 3 (Homo sapiens) (UniProt Q14994); test: qHTS assay to identify small molecule agonists of the constitutive androstane receptor (CAR) signaling pathway (AID 1224839);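 note: HepG2 cells stably carrying human CAR and a CYP2B6 luciferase reporter; nearly all actives have a fitted effect of over 15% in size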
In short: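 HepG2-CYP2B6-hCAR cells, 2500/well, 4 h pre-incubation; compounds 15 conc.; PK11195 0.75 uM final; 24 h, 37 C/5% CO2; ONE-Glo luciferase read.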

[17] = qHTS assay to identify small molecule antagonists of the estrogen related receptor (ERR) signaling pathway (AID 1224819; note: nearly all actives have a fitted effect of over 50% in size; note: potency is the fitted concentration of half-maximal effect)
In short: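 ERR reporter cells were plated at 2,000 cells/well and left 6 h at 37 C/5% CO2 before pin-tool transfer of compounds in DMSO. After 18 h at 37 C, One-Glo was added and luminescence was read 30 min later at room temperature.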

[18] = qHTS assay to identify small molecule agonists of the estrogen related receptor (ERR) signaling pathway (AID 1224820)
In short: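 Luminescence readout (One-Glo, 30 min RT) from NTP-supplied ERR cell line exposed to compounds for 18 h at 37 C. Cells seeded 2,000 per well and pre-incubated 6 h before pin-tool compound transfer.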

[19] = test system: estrogen-related receptor alpha (ERRalpha) with PGC-1alpha coactivator, human; test: qHTS assay to identify small molecule antagonists of the estrogen related receptor signaling pathway with the pleiotropic PPARgamma coactivator (PGC) (AID 1224821; calls by dose curve)
In short: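 PGC/ERR reporter cells; 6 h pre-incubation 37 C/5% CO2; pin-tool compound in DMSO, 18 h 37 C; One-Glo added, 30 min RT; luminescence read. qHTS antagonist mode.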

[20] = qHTS assay to identify small molecule agonists of the estrogen related receptor signaling pathway with the pleiotropic PPARgamma coactivator (PGC) (AID 1224823)
In short: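 Luminescence readout (One-Glo, 30 min RT) from PGC/ERR cell line treated 18 h at 37 C with pin-tool-delivered DMSO compound solutions; cells plated 6 h before dosing. Quantitative HTS format.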

Sequence of Luciferin 4-monooxygenase (Photinus pyralis) (P08659 whole entry, looked up): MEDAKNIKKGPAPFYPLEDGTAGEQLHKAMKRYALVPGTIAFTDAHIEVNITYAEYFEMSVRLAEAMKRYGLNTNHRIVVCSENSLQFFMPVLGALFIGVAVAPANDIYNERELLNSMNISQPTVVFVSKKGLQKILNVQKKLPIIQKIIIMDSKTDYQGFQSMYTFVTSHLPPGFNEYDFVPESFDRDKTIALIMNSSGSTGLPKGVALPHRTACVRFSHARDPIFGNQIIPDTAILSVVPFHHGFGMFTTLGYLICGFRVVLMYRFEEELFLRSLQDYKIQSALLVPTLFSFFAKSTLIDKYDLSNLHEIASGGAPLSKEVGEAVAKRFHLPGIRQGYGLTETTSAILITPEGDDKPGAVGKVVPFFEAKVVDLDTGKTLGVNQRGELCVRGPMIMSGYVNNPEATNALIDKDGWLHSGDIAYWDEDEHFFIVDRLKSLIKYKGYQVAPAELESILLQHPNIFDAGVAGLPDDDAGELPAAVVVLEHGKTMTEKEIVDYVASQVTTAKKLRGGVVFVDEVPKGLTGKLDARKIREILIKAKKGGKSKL
Sequence of Thyrotropin receptor (Homo sapiens) (P16473 whole entry, looked up): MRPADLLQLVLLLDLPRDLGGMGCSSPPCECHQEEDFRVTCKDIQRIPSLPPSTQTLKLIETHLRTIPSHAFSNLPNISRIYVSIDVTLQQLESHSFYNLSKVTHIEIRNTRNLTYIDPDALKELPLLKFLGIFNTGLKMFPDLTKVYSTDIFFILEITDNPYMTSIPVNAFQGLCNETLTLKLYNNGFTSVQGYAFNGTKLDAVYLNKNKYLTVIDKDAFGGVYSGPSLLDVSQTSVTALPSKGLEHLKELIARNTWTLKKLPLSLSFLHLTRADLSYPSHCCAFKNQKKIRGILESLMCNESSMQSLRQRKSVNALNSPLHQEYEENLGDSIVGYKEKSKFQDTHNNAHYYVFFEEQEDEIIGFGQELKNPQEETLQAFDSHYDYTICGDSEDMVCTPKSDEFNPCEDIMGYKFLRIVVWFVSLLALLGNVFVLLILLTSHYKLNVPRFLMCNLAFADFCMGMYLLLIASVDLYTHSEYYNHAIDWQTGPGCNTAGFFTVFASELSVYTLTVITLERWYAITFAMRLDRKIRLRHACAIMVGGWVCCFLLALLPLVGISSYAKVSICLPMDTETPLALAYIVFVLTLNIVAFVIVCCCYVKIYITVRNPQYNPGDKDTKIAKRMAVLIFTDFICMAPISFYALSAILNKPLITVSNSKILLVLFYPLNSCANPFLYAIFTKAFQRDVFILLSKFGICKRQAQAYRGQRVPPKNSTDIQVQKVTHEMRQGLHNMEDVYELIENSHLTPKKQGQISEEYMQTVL
Sequence of Nuclear receptor subfamily 1 group I member 3 (Homo sapiens) (Q14994 whole entry, looked up): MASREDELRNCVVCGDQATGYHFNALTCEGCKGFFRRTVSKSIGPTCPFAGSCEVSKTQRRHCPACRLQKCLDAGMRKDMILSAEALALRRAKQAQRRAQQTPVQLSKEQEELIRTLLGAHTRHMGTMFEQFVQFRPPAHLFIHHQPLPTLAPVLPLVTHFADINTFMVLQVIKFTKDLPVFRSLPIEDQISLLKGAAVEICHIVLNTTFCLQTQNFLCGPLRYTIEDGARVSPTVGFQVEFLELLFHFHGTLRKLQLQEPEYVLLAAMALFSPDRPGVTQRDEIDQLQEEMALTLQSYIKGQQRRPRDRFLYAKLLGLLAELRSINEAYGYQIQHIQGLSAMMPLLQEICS

CC(C=O)Cc1ccc(C(C)(C)C)cc1 (stereo unspecified)
Potency [1]: inactive
Potency [2]: inactive
Potency [3]: inactive
Potency [4]: inactive
Potency [5]: inactive
Potency [6]: inactive
Potency [7]: inactive
Potency [8]: inactive
Potency [9]: inactive
Potency [10]: inactive
Potency [11]: inactive

NC(=O)c1ncn([C@@H]2O[C@H](CO)[C@@H](O)[C@H]2O)n1
Potency [1]: inactive
Potency [2]: inactive
outcome [12]: inactive
Potency [13]: inactive
Potency [5]: inactive
Potency [14]: inactive
Potency [6]: inactive
Potency [7]: 7.23 µM (active)

O=C(Cl)c1ccc(C(=O)Cl)cc1
Potency [1]: inactive
Potency [2]: inactive
Potency [3]: inactive
Potency [4]: inactive
Potency [5]: inactive
Potency [6]: inactive
Potency [15]: inactive
Potency [7]: inactive
Potency [16]: inactive
Potency [8]: inactive
Potency [11]: inactive

CC1=CC(=O)CC(C)(C)C1
Potency [1]: 25.3 µM (active) and inactive
Potency [2]: inactive
Potency [3]: 4.99 µM (active) and inactive
Potency [4]: inactive
Potency [5]: 22.3 µM (active) and inactive
Potency [14]: 36.6 µM (active) and inactive
Potency [9]: inactive
Potency [10]: inactive
Potency [11]: inactive

O=[N+]([O-])c1cc(C(F)(F)F)ccc1Cl
Potency [1]: inactive
Potency [2]: inactive
Potency [5]: inactive
Potency [14]: inactive
Potency [6]: inactive
Potency [15]: inactive
Potency [7]: inactive
Potency [16]: inactive
Potency [9]: inactive
Potency [10]: inactive
Potency [11]: inactive

CCCCCCCC(=O)O
Potency [1]: inactive
Potency [2]: inactive
Potency [5]: inactive
Potency [14]: inactive
Potency [6]: inactive
Potency [15]: inactive
Potency [7]: inactive

OCc1ccc(Cl)cc1Cl
Potency [1]: inactive
Potency [2]: inactive
Potency [3]: inactive
Potency [5]: inactive
Potency [14]: inactive
Potency [6]: inactive
Potency [15]: inactive
Potency [7]: inactive
Potency [8]: inactive

C[n+]1ccn(CCO)c1
Potency [1]: inactive
Potency [2]: inactive
Potency [3]: inactive
Potency [4]: inactive
Potency [5]: inactive
Potency [14]: inactive
Potency [6]: inactive
Potency [9]: inactive
Potency [10]: inactive

Cc1ccccc1C=O
Potency [1]: inactive
Potency [2]: inactive
Potency [5]: inactive
Potency [14]: inactive
Potency [6]: inactive
Potency [15]: inactive
Potency [7]: inactive
Potency [8]: inactive
Potency [11]: inactive

Cc1ccc(Cl)cc1
Potency [1]: inactive
Potency [2]: inactive
Potency [5]: inactive
Potency [14]: inactive
Potency [6]: inactive
Potency [7]: inactive
Potency [16]: inactive
Potency [8]: inactive
Potency [11]: inactive

c1cnc2c(c1)ccc1cccnc12
Potency [1]: inactive
Potency [2]: inactive
Potency [4]: 2.19 µM (active) and 9.69 µM (active) and 2.73 µM (active)
Potency [17]: 2.98 µM (active)
outcome [18]: inactive
Potency [19]: 2.03 µM (active)
Potency [13]: 6.68 µM (active)
outcome [20]: inactive
Potency [5]: 19.5 µM (active) and 2.17 µM (active) and 4.86 µM (active)
Potency [14]: 71.7 µM (active) and inactive
Potency [15]: 617 nM (active) and 1.93 µM (active)
Potency [7]: 219 nM (active) and inactive and 864 nM (active)
Potency [16]: inactive
Potency [9]: 777 nM (active) and 969 nM (active) and 1.72 µM (active)
Potency [10]: inactive
Potency [11]: inactive

O=c1n(CCCN2CCN(c3cccc(Cl)c3)CC2)nc2ccccn12
Potency [1]: inactive
Potency [3]: inactive
Potency [4]: inactive
outcome [12]: inactive
Potency [17]: inactive
outcome [18]: inactive
Potency [13]: inactive
Potency [5]: inactive
Potency [6]: inactive
Potency [7]: inactive
Potency [16]: inactive
Potency [11]: inactive
